Hits are enriched below; roughly 1.2% of the tested compounds scored in any of these assays.
RGS7-Gao: regulators of human RGS7-Galphao interaction; P09471; 220,000 tested, 0.35% active; binding response (% of control), % at 10 µM; AID 1439; Multiplexed bead flow cytometry, RGS7-Galphao binding; actives lie on both sides; in the data active = binding response below about 49% or above about 150%; inconclusive = no clear call, values can overlap the other calls; inactive = in between;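 also: fluorescent Galphao held in activated GDP-AlF4 state binding bead-coupled RGS7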
Target sequence (P09471 whole entry, looked up): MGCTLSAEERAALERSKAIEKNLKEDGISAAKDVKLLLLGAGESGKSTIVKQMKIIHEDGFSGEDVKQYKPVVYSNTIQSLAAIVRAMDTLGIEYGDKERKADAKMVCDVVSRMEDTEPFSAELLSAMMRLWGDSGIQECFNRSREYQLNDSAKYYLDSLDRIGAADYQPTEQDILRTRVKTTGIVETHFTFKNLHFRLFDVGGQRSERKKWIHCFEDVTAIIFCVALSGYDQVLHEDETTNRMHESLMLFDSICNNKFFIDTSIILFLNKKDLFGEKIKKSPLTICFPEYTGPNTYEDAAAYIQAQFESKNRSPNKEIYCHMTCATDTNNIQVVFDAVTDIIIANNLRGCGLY
GSH fluor: GSH bead compound fluorescence profile; GSH beads flow cytometry, compound fluorescence 488/530 nm; stronger effect = higher value; fluorescence (KMESF) at 10 µM; 190,000 tested, 0.25% active; AID 1776; in the data active = fluorescence above about 89;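 also: glutathione beads carrying GST-tagged Bcl family fusion proteins plus one bare bead set; values are compound well signal with DMSO vehicle wells as background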
Avidin fluor: compound fluoresces at 488/530 nm on avidin beads; fluorescence (KMESF) at 10 µM; 220,000 tested, 0.38% active; compound fluorescence 488/530 nm, flow cytometry; stronger effect = higher value; in the data active = fluorescence above about 47
RGS8-Gao reg: modulates binding of RGS8 to human Galphao | AID 1423 | response (percent of control binding), % at 10 µM | multiplexed bead flow cytometry; actives lie on both sides | P09471 | 220,000 tested, 0.34% active; in the data active = response below about 60% or above about 140%; inactive = in between;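 also: Galphao activated as the GDP aluminium fluoride complex binding bead-coupled RGS8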
RGS4-Gao reg: modulates binding of RGS4 to human Galphao; P09471; Multiplexed bead flow cytometry; actives lie on both sides; binding response (% of control), % at 10 µM; 220,000 tested, 0.33% active; in the data active = binding response below about 49% or above about 150%; inactive = in between;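 also: fluorescent Galphao activated with aluminum fluoride binding bead-coupled RGS4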
RGS16-Gao: RGS16-Galphao interaction regulator (human). O15492+P09471. bead-based flow cytometry RGS16-Galphao binding, fluorescence; actives lie on both sides. binding response (% of control), % at 10 µM. 220,000 tested, 0.38% active. AID 1441;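 also: Galphao activated by GDP with aluminum fluoride before binding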
Target sequence (O15492 whole entry, looked up): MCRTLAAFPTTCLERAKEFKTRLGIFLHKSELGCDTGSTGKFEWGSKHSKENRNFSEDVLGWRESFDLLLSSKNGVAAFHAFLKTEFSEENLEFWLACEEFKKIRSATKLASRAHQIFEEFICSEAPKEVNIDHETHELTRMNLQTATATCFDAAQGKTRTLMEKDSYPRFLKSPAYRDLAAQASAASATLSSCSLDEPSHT
Target sequence (P09471 whole entry, looked up): as the sequence (P09471 whole entry, looked up) above
RGS4-Gao HTS: RGS4-Galphao interaction regulator (human) | shares compounds with RGS16-Gao | multiplexed bead flow cytometry, RGS–Galpha-o binding | RGS4–Galpha-o binding response, % at 10 µM | 1,600 tested, 99% active;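 also: fluorescently labeled Galpha-o bound to GDP with aluminium fluoride binding biotinylated RGS beads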
Avidin counter: interferes with biotinylated probe binding to avidin beads; AID 1783; streptavidin beads, fluorescein-biotin binding, flow cytometry; shares compounds with RGS16-Gao; inhibition, % at 10 µM; 1,700 tested, under 10 active;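 active = inhibition above 50%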;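 also: median green fluorescence of gated singlet beads compared with DMSO control wells; 0% = DMSO wells and 100% = complete loss of bead fluorescence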
RGS8-Gao single: RGS8-Galphao interaction regulation, single point confirmation; 1,700 tested, 3% active; binding response (% of control), % at 10 µM; AID 1836; shares compounds with RGS16-Gao; bead-based flow cytometry RGS8-Galphao binding, fluorescence; actives lie on both sides; in the data active = binding response below about 72% or above about 130%; inactive = in between;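 also: Galphao activated as GDP AlF4 complex before binding bead RGS8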
RGS7-Gao confirm: confirmation of regulators of human RGS7-Galphao interaction. shares compounds with RGS16-Gao. bead-based flow cytometry RGS7-Galphao binding; actives lie on both sides. response (percent of control binding), % at 10 µM. 1,700 tested, 7.8% active; in the data active = response below about 75% or above about 130%; inactive = in between;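 also: fluorescent Galphao activated with GDP and aluminum fluoride binding bead-coupled RGS7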
RGS16-Gao single: confirmation of regulators of human RGS16-Galphao interaction. shares compounds with RGS16-Gao. bead-based flow cytometry, RGS16-Galphao binding; actives lie on both sides. response (% of control binding), % at 10 µM. 1,700 tested, 4% active; in the data active = response below about 74% or above about 130%; inactive = in between;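 also: Galphao activated as the GDP aluminium fluoride complex binding bead-coupled RGS16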
RGS4-Gao confirm: confirmation of regulators of human RGS4-Galphao interaction. shares compounds with RGS16-Gao. RGS4-Galphao binding, multiplexed bead flow cytometry; actives lie on both sides. binding response (% of control), % at 10 µM. 1,700 tested, 4% active; in the data active = binding response below about 74% or above about 130%; inactive = in between
RGS19-Gao single: confirmation of regulators of human RGS19-Galphao interaction; shares compounds with RGS16-Gao; bead-based flow cytometry RGS19-Galphao binding; actives lie on both sides; response (percent of control binding), % at 10 µM; 1,700 tested, 5% active; in the data active = response below about 50% or above about 160%; inactive = in between;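 also: 100% = no compound control and 0% = blank background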
* = called active by the depositor; i = inactive; ? = inconclusive; / = not tested or not shown; [ ] = remark or other dose. Unless noted, no rule for the calls is given here.

SMILES	RGS7-Gao	GSH fluor	Avidin fluor	RGS8-Gao reg	RGS4-Gao reg	RGS16-Gao	RGS4-Gao HTS	Avidin counter	RGS8-Gao single	RGS7-Gao confirm	RGS16-Gao single	RGS4-Gao confirm	RGS19-Gao single
Cc1ccc(CC(=O)NCCS(=O)c2ccc(C)cc2)cc1 (stereo not drawn)	105	13	9	101	104	102	/	/	/	/	/	/	/
NC(=O)SC/C(=N\S(=O)(=O)c1ccccc1)Nc1ccccc1	268*[activator]	47	189*	118	350*[activator]	418*[activator]	/	2	97	88	100	94	88
COc1ccc(NC(=O)C2CC(=O)OC2c2ccccc2)cc1 (stereo not drawn)	99	10	7	90	96	24*	96*	0	104	103	104	103	102
COc1ccc(N=C2S/C(=C\c3ccc(OCC(=O)O)cc3)C(=O)N2CCc2c[nH]c3ccccc23)cc1	96	27	11	100	96	101	/	/	/	/	/	/	/
O=P(CCO)(c1ccccc1)c1ccccc1	166*[activator]	15	28	90	104	100	104*	0	99	101	101	101	108
Cc1ccc(CNC(=O)C2CCCN(S(=O)(=O)c3c(C)noc3/C=C/N(C)C)C2)cc1 (stereo not drawn)	?	/	9	100	100	98	/	/	/	/	/	/	/
COc1ccc(N(CC(=O)N2CCC(Cc3ccccc3)CC2)S(C)(=O)=O)cc1	102	21	13	106	102	107	/	/	/	/	/	/	/
CCOC(=O)c1c(NC(=O)COC(=O)c2nc(Cl)ccc2Cl)sc2c1CCC2	101	6	3	104	99	97	/	/	/	/	/	/	/
CC(=O)c1sc(N/N=C\c2ccccc2O)nc1C	99	15	13	102	100	101	/	/	/	/	/	/	/
COc1ccc(CN(C)C(=O)c2cnc(OC)cc2C(F)(F)F)c(OC)c1	?	/	5	93	92	97	/	/	/	/	/	/	/
Clc1ccc(N/N=C/c2ccncc2)cc1Cl	113	11	7	128	109	199*[activator]	109*	0	100	103	102	103	99
Cc1nc2ccc(NC(=O)N(C)c3ccccc3)cc2s1	102	17	3	102	101	105	/	/	/	/	/	/	/
O=C(CN1CCCCC1)Nc1ccccc1-c1ccccc1	125	48	4	159*[activator]	144	i	144*	-2	101	101	100	101	101
CSC1=NC(=O)/C(=C\c2cccc3ccccc23)S1	223*[activator]	11	200*	97	124	113	124*	-1	101	98	99	97	95
O=C(Nc1nnc(-c2ccccc2Cl)o1)c1cc2cc([N+](=O)[O-])ccc2s1	92	5	8	83	94	17*	94*	/	/	/	/	/	/
OC(c1ccccc1)(c1ccccc1)C1CCN(C(=S)NCCc2ccccc2)CC1	107	19	6	103	101	102	/	/	/	/	/	/	/
O=C(CCNC(=O)c1ccco1)NCc1ccccc1	/	43	/	/	/	/	/	0	103	106	106	106	98
CCC(C)(C)NC(=O)C1CCN(S(=O)(=O)c2cccs2)CC1	424*[activator]	38	80*	129	465*[activator]	364*[activator]	/	3	101	102	101	101	85
CN(C)c1cccc(C(=O)Nc2cc(C(F)(F)F)ccc2-n2cnc3ccccc32)c1	115	14	8	127	106	197*[activator]	106*	0	100	97	98	99	103
O=C(NCc1ccccc1)C1CCC1	96	12	6	86	96	14*	96*	0	98	95	97	98	97
CSc1ccc(S(=O)(=O)N(CC(=O)NN=C2CCN(C)CC2)c2ccc(C)cc2)cc1	174*[activator]	11	63*	99	112	101	112*	1	102	125*[activator]	113	112	195*[activator]
O=C(OCc1ccc(Cl)cc1)c1cnccn1	98	11	7	103	102	98	/	/	/	/	/	/	/
COCCCNc1ccnc2c(Cl)cccc12	101	39	/	99	98	/	/	0	100	97	99	100	113
CCCN1CN(c2ccccc2)C(=S)N(c2ccccc2)C1	?	/	3	136	195*[activator]	169	/	0	101	99	100	100	104
COc1ccc(S(=O)(=O)N2CCN(CCC(=O)Nc3ccccc3F)CC2)cc1	/	34	/	/	/	/	/	2	99	95	97	98	106
SMILES	RGS7-Gao	GSH fluor	Avidin fluor	RGS8-Gao reg	RGS4-Gao reg	RGS16-Gao	RGS4-Gao HTS	Avidin counter	RGS8-Gao single	RGS7-Gao confirm	RGS16-Gao single	RGS4-Gao confirm	RGS19-Gao single
CCCC(N)CCCCCC(=O)O (stereo not drawn)	120	25	14	123	129	333*[activator]	129*	-2	99	98	98	101	93
COc1ccc(NC(=O)CSc2ccccn2)cc1OC	99	29	15	101	100	102	/	/	/	/	/	/	/
Cc1c(O)c2c3c(cccc3c1O)C(=O)N(c1ccccc1)C2=O	161*[activator]	13	2	143*[activator]	164*[activator]	120	/	-1	95	92	93	93	92
O=C(NCc1ccccc1)C1CCN(S(=O)(=O)N2CCOCC2)CC1	100	4	18	99	98	101	/	/	/	/	/	/	/
CCN(CC)c1ccc(NS(=O)(=O)c2ccc(OC)cc2)cc1	96	11	20	96	93	97	/	/	/	/	/	/	/
COc1cc(C(=O)NCC(c2cccs2)N(C)C)cc(Cl)c1OC(C)C (stereo not drawn)	120	15	8	122	116	211*[activator]	116*	2	103	109	105	106	112

Compound activity deposited in PubChem BioAssay by NMMLSC.
